# PubChem BioAssay (NCI)
# Compounds without any hit were thinned out: in the full panel of roughly 83,000, 20% have a hit.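 Note: values are percent growth. 100 is the growth of untreated cells, values between 100 and 0 indicate rising inhibition; between -100 and 0 indicates cell death.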 Unmarked numbers belong to inactive results. Active and inactive are the calls of the source. The calls were made as follows: active = growth percent below 10; inactive = the rest.
# Assays:
# Assay in all cases: NCI-60 one-dose screen, 48 h (100 = growth as untreated, 0 = no growth, -100 = all killed)
# Details in all cases: 10 µM unless noted
# [1] = tested on: HCT-15 colon
# [2] = tested on: HT29 colon
# [3] = tested on: SNB-75 CNS
# [4] = tested on: SNB-19 CNS
# [5] = tested on: U251 CNS
# [6] = tested on: PC-3 prostate
# [7] = tested on: SK-MEL-5 melanoma
# [8] = tested on: UACC-62 melanoma
# [9] = tested on: LOX IMVI melanoma
# [10] = tested on: SK-MEL-28 melanoma
# [11] = tested on: SK-MEL-2 melanoma
# [12] = tested on: EKVX NSCLC
# [13] = tested on: SN12C renal
# [14] = tested on: UO-31 renal
# [15] = tested on: TK-10 renal
# [16] = tested on: ACHN renal
# [17] = tested on: CAKI-1 renal
# [18] = tested on: A498 renal
# [19] = tested on: CCRF-CEM leukemia
# [20] = tested on: MOLT-4 leukemia
Compound,growth [1],growth [2],growth [3],growth [4],growth [5],growth [6],growth [7],growth [8],growth [9],growth [10],growth [11],growth [12],growth [13],growth [14],growth [15],growth [16],growth [17],growth [18],growth [19],growth [20]
CCNC(=O)N1CCc2cc(OC)c(OCCc3ccc(OC)c(N)c3)cc2C1c1ccc(C)cc1C (stereo not given),10.4%,3.09% (active),41.5%,30.1%,17.8%,29.1%,-7.76% (active),24.2%,6.47% (active),42.5%,4.33% (active),44%,22.6%,30.4%,56.1%,27.6%,22.9%,-5% (active),34.5%,29.3%
CCCn1cnc2c(c1=N)C(c1ccc(F)cc1)c1sc3c(C)cccc3c1O2 (stereo not given),18.5%,57%,-4.36% (active),22.4%,24.4%,33.4%,24.8%,27.7%,28.8%,45.1%,52.8%,37.1%,61.9%,32.8%,70.9%,35.5%,28.6%,-19.9% (active),-3.84% (active),40%
CCNC(=O)Oc1ccc(/C(=C(/C)c2ccccc2)c2ccc(OCCN3CCCCCC3)cc2)cc1,3.38% (active),-14.2% (active),-0.681% (active),12.7%,-44.6% (active),13.1%,-94.7% (active),16.5%,-14.8% (active),-41.8% (active),-30% (active),52.4%,26.4%,-20.3% (active),66.5%,18.9%,8.75% (active),26.6%,7.24% (active),2.51% (active)
CNC(=O)c1c(NC(=O)c2cccc(C(F)(F)F)c2F)sc2c1CCC(=O)C2,5.54% (active),9.35% (active),0.105% (active),16.5%,4.78% (active),14.9%,-83.7% (active),7.56% (active),16%,47.8%,8.04% (active),13.1%,10%,-29.2% (active),34.6%,4.75% (active),-30.6% (active),-1.35% (active),13.6%,7.37% (active)
O=C(Cn1cc[n+](CC(=O)c2ccc(-c3ccccc3)cc2)c1)Nc1cccc2cccnc12,101%,59.8%,63.4%,57.7%,58.3%,54.5%,69.6%,59.1%,79.2%,74.9%,83%,86.8%,75.9%,94.3%,119%,105%,102%,88.6%,64.9%,73.5%
O=C(CN1CCN(c2cc(=O)n(-c3ccccc3)c3ccccc23)CC1)Nc1nc(-c2ccccc2)cs1,25.2%,73%,71.6%,85.2%,59.2%,32.5%,5.29% (active),63.9%,49.4%,71.2%,88.9%,45.5%,82.1%,41.6%,97.7%,63.8%,61.4%,66.2%,39.6%,17.8%
C=CCOc1cccc(/C=C2\SC(=S)N(C3CC(=O)N(c4ccc(Br)cc4)C3=O)C2=O)c1 (stereo not given),97.5%,115%,120%,96.5%,96.6%,93.1%,101%,86.8%,93.1%,96.6%,117%,105%,92.8%,89.6%,126%,94.8%,104%,105%,96.7%,105%
CCOC(=O)c1c(NC(=O)c2ccccc2C(F)(F)F)sc2c1CCC(=O)C2,10.5%,75.4%,65.4%,18.6%,17.5%,14.6%,-50.3% (active),13%,3.5% (active),80.1%,91.2%,32.2%,25.8%,-1.08% (active),91.1%,6.88% (active),21.1%,85.2%,10.3%,94.2%
Cc1ccc(-c2cc3nc(C(Cl)Cl)nc(-c4cccs4)n3n2)cc1,61.7%,39.2%,110%,63.8%,39.4%,66.5%,96.8%,78.9%,96.2%,87.4%,105%,66.3%,85.9%,70.7%,141%,21%,55.6%,84.3%,104%,98.6%
CN1CCN(c2ccc(/C=N/n3cnc4oc(-c5ccccc5)cc4c3=N)cc2)CC1,83.9%,66.2%,55.3%,101%,100%,63.2%,88.6%,93%,61.3%,77.8%,103%,88.4%,66%,63.7%,119%,70.1%,72.5%,81.4%,44.8%,44.4%
COc1cc2oc(-c3cccc(C(=O)N[C@@H](CC(C)C)C(=O)OC(C)(C)C)c3)cc(=O)c2c(OC)c1OC,36.9%,83.7%,80.9%,78.3%,76.1%,58.4%,74.1%,51.6%,46.5%,95.9%,81.6%,89.7%,57%,39.6%,95%,69.7%,53.6%,96.7%,40.2%,62.1%
CN(Cc1ccccc1)S(=O)(=O)/N=C1\NC(=O)NC1=C(Cl)Cl,-69% (active),48%,107%,68.6%,18.8%,35.6%,95.7%,62.2%,-84.5% (active),11.2%,87.8%,86.2%,18.4%,93.3%,44.1%,-90.8% (active),86.8%,70.8%,-12.8% (active),10.3%
O=C1Nc2ccccc2/C1=C/c1ccc(COCC2CO2)n1-c1ccc(O)cc1 (stereo not given),107%,110%,95.1%,97.7%,99.4%,101%,101%,96%,79.6%,106%,101%,102%,105%,89.7%,104%,97%,98.3%,115%,89.2%,98.8%
CC1(C)[C@@H](O)CC[C@]2(C)[C@H]3CC[C@@H]4[C@H]5[C@H](C(=O)/C=C\c6ccncc6)CC[C@]5(O)CC[C@@]4(C)[C@]3(C)CC[C@@H]12,20.3%,34.7%,21.2%,58.7%,61.1%,67.5%,80.6%,46.9%,5.63% (active),74.8%,94.9%,42.8%,75.1%,53.1%,100%,52.5%,35.1%,46.6%,8.75% (active),27.9%
Cc1ccc(NC(=O)c2ccc(CN3CCN(C)CC3)cc2)cc1Oc1ccc(-c2[nH]nc3ncnc(N)c23)cc1,99.4%,12.6%,75.1%,104%,86.8%,84.5%,85.2%,84.3%,66.7%,88.6%,103%,107%,96.4%,85.3%,110%,101%,92.5%,94.3%,59.5%,71.7%
